Only some compounds are listed: those with a hit (about 1.8% of all), similar ones and a draw of the others.
GRK2 inh: blocks RNA aptamer binding to human GRK2; bead flow cytometry, FAM-aptamer displacement from GRK2; inhibition of aptamer binding, % at 10 µM; 0.59% of 330,000 active; AID 488847;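 active = inhibition of aptamer binding above 40%, roughly 3 SD of noise, on plates passing a quality check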;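 also: median bead fluorescence of bound FAM aptamer so fluorescent compounds give negative values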
LANA-H2A inh: blocks KSHV LANA binding to histone H2A/H2B. Q9QR71. cell-free LANA-H2A/H2B peptide, fluorescence polarization. inhibition, % (concentration not given with the values). 0.6% of 320,000 active; in the data active = inhibition mostly above about 10%, no sharp cut-off; inactive = mostly below about 6.7%
PKD1 inh: inhibitors of human PKD1 kinase; Q15139; PKD1 kinase fluorescence polarization assay; inhibition, % (test concentration not listed); 0.056% of 200,000 active
Target sequence (Q15139 whole entry, looked up): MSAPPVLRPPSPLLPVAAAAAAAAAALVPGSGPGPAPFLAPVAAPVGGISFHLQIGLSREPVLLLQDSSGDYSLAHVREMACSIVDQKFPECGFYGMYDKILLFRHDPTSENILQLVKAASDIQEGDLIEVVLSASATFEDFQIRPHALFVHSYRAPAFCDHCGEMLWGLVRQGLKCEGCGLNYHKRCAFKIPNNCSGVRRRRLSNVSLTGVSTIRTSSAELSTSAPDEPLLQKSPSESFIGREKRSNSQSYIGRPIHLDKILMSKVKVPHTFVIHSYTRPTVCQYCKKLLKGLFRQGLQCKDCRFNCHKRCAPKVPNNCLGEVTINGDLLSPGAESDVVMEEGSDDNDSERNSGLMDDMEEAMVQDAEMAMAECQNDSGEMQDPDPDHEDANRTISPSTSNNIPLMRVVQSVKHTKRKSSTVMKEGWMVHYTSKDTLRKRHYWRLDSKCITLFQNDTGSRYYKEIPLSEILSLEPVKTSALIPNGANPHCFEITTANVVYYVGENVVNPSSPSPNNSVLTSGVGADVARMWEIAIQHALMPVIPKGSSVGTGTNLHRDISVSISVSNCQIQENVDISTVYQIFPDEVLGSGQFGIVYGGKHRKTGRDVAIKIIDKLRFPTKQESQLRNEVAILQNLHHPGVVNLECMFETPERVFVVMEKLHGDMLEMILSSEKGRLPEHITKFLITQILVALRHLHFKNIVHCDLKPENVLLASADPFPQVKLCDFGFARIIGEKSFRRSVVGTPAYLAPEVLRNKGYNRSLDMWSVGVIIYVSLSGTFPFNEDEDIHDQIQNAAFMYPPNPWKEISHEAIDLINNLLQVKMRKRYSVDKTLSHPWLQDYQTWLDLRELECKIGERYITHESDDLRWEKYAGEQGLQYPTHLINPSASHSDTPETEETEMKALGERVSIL
DSG3 Ab inh: human desmoglein-3 autoantibody binding inhibition; DSG3-coupled beads, scFv-anti-DSG3-GFP binding, flow cytometry; active compounds read low; binding (percent of control), % at 10 µM; 0.48% of 310,000 active;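 active = binding more than 3 SD below its plate's average and above zero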;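 also: hits lower antibody fragment binding to DSG3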
VLA-4 inh: inhibition in a human VLA-4 binding assay; AID 2557; 0.2% of 330,000 active; inhibition, % (about 7 µM as worked out from the volumes in the protocol); P13612; VLA-4 expressing cells, ligand binding flow cytometry
HDAC3 inh: human HDAC3 inhibition; O15379; recombinant HDAC3, fluorogenic peptide/trypsin coupled, fluorescence; inhibition, % at 8.3 µM; 0.15% of 320,000 active; AID 2718; in the data active = inhibition above about 26%, passing the limit was not always enough
* = called active by the depositor. Rule as the data show it, unless noted: active = inhibition above about 50%; inactive = the rest.

What do the screens show for `CN(C)S(=O)(=O)c1ccc2c(c1)C(=NO)c1cc(S(=O)(=O)N(C)C)ccc1-2`?
GRK2 inh: 1; LANA-H2A inh: -6; DSG3 Ab inh: 76*; VLA-4 inh: -15; HDAC3 inh: -3

Results for CCC1=C(OC(=O)N(CC)CC)N2C(=O)OC(=NCCOC)[C@]2(Cc2ccccc2)[C@H]2C1=CC[C@H]1C(=O)N(C)C(=O)[C@H]12 ?
GRK2 inh: 0; LANA-H2A inh: -2; DSG3 Ab inh: 104; VLA-4 inh: 10; HDAC3 inh: -1

Results for COC(=O)C1CCN(C(=O)Cn2nnc(-c3cccc(F)c3)n2)CC1 ?
GRK2 inh: 0; LANA-H2A inh: -2; DSG3 Ab inh: 94; VLA-4 inh: -2; HDAC3 inh: -4

What do the screens show for `C=CCn1c(SCc2ccc(C(=O)NCCO)cc2)nc2sc(C)c(C)c2c1=O`?
GRK2 inh: 0; LANA-H2A inh: 23*; PKD1 inh: 1; DSG3 Ab inh: 104; VLA-4 inh: 17; HDAC3 inh: 10

How did O=C(CCC1CCCN(C(=O)c2ccc3c(c2)OCCO3)C1)NCc1ccccc1F (centres undefined) do in these assays?
GRK2 inh: 0; LANA-H2A inh: -3; PKD1 inh: 2; VLA-4 inh: 6; HDAC3 inh: -6

What do the screens show for `CC1CCCC(NC(=O)c2ccc3snnc3c2)C1C` (centres undefined)?
GRK2 inh: 1; LANA-H2A inh: 7; DSG3 Ab inh: 100; VLA-4 inh: 5; HDAC3 inh: 5

How did Nc1cc(-c2ccc(Cl)cc2)nn1S(=O)(=O)c1ccccc1 do in these assays?
GRK2 inh: 17; LANA-H2A inh: -3; PKD1 inh: 4; DSG3 Ab inh: 25*; VLA-4 inh: -14; HDAC3 inh: -3

How did Cc1ccc(OCCNC(=O)CCc2nc3sc4c(c3c(=O)[nH]2)CCCC4)cc1 do in these assays?
GRK2 inh: 2; LANA-H2A inh: 35*; VLA-4 inh: 1; HDAC3 inh: -4

What do the screens show for `COc1cccc(NC(=O)CSc2nc3c([nH]c4ccccc43)c(=O)n2C)c1`?
GRK2 inh: 5; LANA-H2A inh: 6; PKD1 inh: 6; DSG3 Ab inh: 85; VLA-4 inh: 60*; HDAC3 inh: -3

What do the screens show for `CC1CC2CCCC(O)=C2C(=O)O1` (centres undefined)?
DSG3 Ab inh: 103

What do the screens show for `COc1ccc(OC)c(S(=O)(=O)ON2C(=O)c3ccccc3C2=O)c1`?
GRK2 inh: 1; LANA-H2A inh: 6; DSG3 Ab inh: 290; VLA-4 inh: 40; HDAC3 inh: 37*

What do the screens show for `Cc1cc(C(=O)N2CCCC(C(=O)c3ccc4ccccc4c3)C2)n(C)n1` (centres undefined)?
GRK2 inh: 2; LANA-H2A inh: 6; PKD1 inh: -4; DSG3 Ab inh: 99; VLA-4 inh: 7; HDAC3 inh: -7

How did O=C(OCC(=O)N1CCCC1=O)c1ccc(Cl)cc1[N+](=O)[O-] do in these assays?
GRK2 inh: 4; LANA-H2A inh: 2; DSG3 Ab inh: 102; VLA-4 inh: -7; HDAC3 inh: inconclusive

What do the screens show for `Cc1cc(=O)oc2cc(OC(C)C(=O)NCC3CCCO3)ccc12` (centres undefined)?
GRK2 inh: 5; LANA-H2A inh: 21*; PKD1 inh: 1; DSG3 Ab inh: 104; VLA-4 inh: -2; HDAC3 inh: -11

How did Cc1[nH]c2ccccc2c1/C=N/NC(=O)c1cccc([N+](=O)[O-])c1 do in these assays?
GRK2 inh: 0; LANA-H2A inh: 4; PKD1 inh: -1; DSG3 Ab inh: 60*; VLA-4 inh: 1; HDAC3 inh: 1

What do the screens show for `COc1cccc(CN(C)C(=O)CCNC(=O)c2ccco2)c1`?
GRK2 inh: 2; LANA-H2A inh: 4; DSG3 Ab inh: 101; VLA-4 inh: -3; HDAC3 inh: -16

What do the screens show for `O=c1cc(-c2ccccc2)[nH]n1-c1nc2ccccc2[nH]1`?
GRK2 inh: 0; LANA-H2A inh: -4; PKD1 inh: 2; DSG3 Ab inh: 108; VLA-4 inh: -4; HDAC3 inh: 10

How did COc1ccc(OC)c(NC(=O)NCCc2cccc(Cl)c2)c1 do in these assays?
GRK2 inh: 0; LANA-H2A inh: -1; PKD1 inh: -6; DSG3 Ab inh: 75*; VLA-4 inh: 2; HDAC3 inh: -20

What do the screens show for `Nc1c(C(=O)c2ccccc2)oc2ccc([N+](=O)[O-])cc12`?
GRK2 inh: 0; LANA-H2A inh: 5; DSG3 Ab inh: 60*; VLA-4 inh: -5; HDAC3 inh: 6

How did CC1(C)C2CCC1(C)C(OCC[N+](C)(C)CC(=O)OC1CCCCC1)C2 (centres undefined) do in these assays?
GRK2 inh: 0; LANA-H2A inh: 27*; PKD1 inh: -7; DSG3 Ab inh: 86; VLA-4 inh: 7; HDAC3 inh: 3

What do the screens show for `O=C1Cn2c(nc3ccccc32)N1c1ccccc1F`?
GRK2 inh: 1; LANA-H2A inh: 7; PKD1 inh: 1; DSG3 Ab inh: 125; VLA-4 inh: 20; HDAC3 inh: 7
